# Over roughly 33,000 sequences, “E-score (-0.5 to 0.5)” has its median near -0.011; the highest 2% begin near 0.28. What follows is part of a selection rich in the highest values, with near analogues and random picks from the rest.
# Target: T1, Gcr1 (UniProt P07261)
# T1 sequence: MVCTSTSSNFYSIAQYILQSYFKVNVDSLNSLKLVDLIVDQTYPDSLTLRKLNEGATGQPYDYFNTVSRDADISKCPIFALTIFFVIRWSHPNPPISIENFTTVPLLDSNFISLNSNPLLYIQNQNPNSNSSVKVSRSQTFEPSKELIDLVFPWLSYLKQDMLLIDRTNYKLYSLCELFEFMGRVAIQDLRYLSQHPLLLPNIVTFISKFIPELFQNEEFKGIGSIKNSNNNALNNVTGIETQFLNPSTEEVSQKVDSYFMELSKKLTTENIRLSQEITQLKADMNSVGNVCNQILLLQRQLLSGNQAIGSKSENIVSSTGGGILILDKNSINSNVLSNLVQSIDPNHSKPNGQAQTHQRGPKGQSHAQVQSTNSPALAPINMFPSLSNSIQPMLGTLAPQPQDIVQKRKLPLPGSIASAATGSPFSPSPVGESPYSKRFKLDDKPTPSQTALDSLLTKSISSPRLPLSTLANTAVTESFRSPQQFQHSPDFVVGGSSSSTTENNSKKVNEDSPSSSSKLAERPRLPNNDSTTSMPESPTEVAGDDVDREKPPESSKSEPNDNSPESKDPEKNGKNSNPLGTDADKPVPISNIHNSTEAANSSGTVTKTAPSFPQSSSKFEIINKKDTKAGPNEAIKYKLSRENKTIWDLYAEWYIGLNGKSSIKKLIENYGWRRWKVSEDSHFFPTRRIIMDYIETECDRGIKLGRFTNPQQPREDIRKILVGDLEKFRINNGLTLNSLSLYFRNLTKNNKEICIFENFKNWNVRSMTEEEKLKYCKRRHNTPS
# Test: PBM E-score (8-mer binding enrichment) (E-score (-0.5 to 0.5)); higher = stronger / more preferred TF binding
# Details: protein concentration: 100 nM; construct: GST-full length
# Method: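 Universal 'all 10-mer' protein binding microarrays (Agilent AMADID 015681) probed with GST-tagged S. cerevisiae TFs (full-length or DBD) made by in vitro transcription/translation (PURExpress), about 100-200 nM. Bound TF was detected with fluorescent anti-GST. Each ungapped 8-mer (which stands for itself and its reverse complement) is scored by the PBM enrichment score (E-score), a modified Wilcoxon-Mann-Whitney statistic from -0.5 to +0.5, computed with the Universal PBM Analysis Suite. Scale: above 0.35 generally sequence-specific binding.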
row,Sequence,PBM E-score
1,CTACTATA,0.282
2,AAAATAGG,0.335
3,CGACGCCG,0.349
4,CCGGCAGA,0.0729
5,CGACTGGA,0.316
6,CAATGGGG,0.00495
7,TCGTCTAA,0.112
8,GTCGCCTA,0.0571
9,ATATGCGA,0.0152
10,GGGAGCCC,0.226
11,AGGGTGCC,0.39
12,ACTTCCAG,0.377
13,ATGGCGCA,-0.122
14,TCATTGGA,-0.0473
15,GCTTTCTA,-0.196
16,AACTGTAC,-0.166
17,ATGCATCC,-0.00178
18,GTAGGAAC,0.0386
19,AAATCGTT,-0.0365
20,AAACCAAA,0.066
21,TGCAGCCA,0.00515
22,GTTTGGGA,-0.0986
23,AAATTGGT,0.226
24,GGGCCTAC,-0.25
25,ACCACTCA,-0.067

row,Sequence,PBM E-score
1,AGAATGTG,-0.221
2,CGGTAGCA,-0.0732
3,CCGCGCAG,-0.219
4,TAACCATA,0.0179
5,GAAGCCTC,0.283
6,CGCCGCGC,0.137
7,TAGTGGCA,0.289
8,GCGTCCCA,0.282
9,CCACTAGA,0.235
10,GCGGACTA,-0.12
11,AGACCCAT,-0.152
12,GGCATCTA,0.347
13,AGGGCAGG,-0.173
14,AGGCGCCC,0.384
15,AAAGGGTG,-0.0719
16,TACCGTGA,0.0127
17,GAGGTTCC,0.269
18,ACCCAAAT,0.233
19,CTTTGGAA,0.282
20,CGGTCGAG,0.0179
21,CAGTGGGC,-0.0102
22,GGGATCCC,0.419
23,ATCCTGAA,0.31
24,TGTTCCAA,0.112
25,AATTAGGT,0.0846

row,Sequence,PBM E-score
1,GCGCCCTA,0.319
2,AACCGGAA,0.2
3,TCGCACCA,0.0244
4,AGCACCAT,0.282
5,TGATACCA,0.107
6,AACAATCC,-0.0423
7,AATTCCAG,0.274
8,AGACGCCT,0.327
9,GCAGATTA,0.0499
10,ATTGCCGC,-0.0608
11,GCTCGAGC,0.321
12,CAACTGGA,0.212
13,GTTCTCAA,-0.129
14,ACAGGAAG,0.455
15,CAACTTCC,0.321
16,AACTTCCT,0.376
17,ATGGATTC,0.272
18,CGGACACC,0.0465
19,CACCTAAA,0.266
20,GAAGTAAA,-0.0223
21,AACCTGCA,-0.0327
22,CGACGCGC,0.0401
23,ATGAAATG,0.104
24,ATCGGATA,0.0757
25,CCGCATCC,0.31

row,Sequence,PBM E-score
1,CAAGAAGC,0.24
2,GCGGGAGA,-0.277
3,CCGCCCGC,-0.0787
4,GCTAGCCA,-0.232
5,GTTCCAAA,0.302
6,CAGCCCCG,-0.107
7,GCGCACCC,-0.0278
8,AAACCCGG,0.0332
9,ATCGGGAC,0.0526
10,CGTGGGGA,0.0446
11,AGCGCCAA,0.124
12,AGTAGCAC,0.287
13,ACGGCATC,0.2
14,GAAGACGA,0.198
15,ATCTGGAA,0.333
16,AATGGAAG,0.27
17,CTTCCTAA,0.294
18,AACCACTA,0.241
19,CGCAACAG,-0.0598
20,AGAACCCC,0.0794
21,GCCTTCTA,0.131
22,CGCAGCCA,0.365
23,CGATCCAC,-0.153
24,ATGGCACC,0.201
25,ATACCTTG,-0.108

row,Sequence,PBM E-score
1,ATGTACAC,0.00539
2,GTGGGAGA,0.0205
3,CTGATGGC,-0.068
4,CCCTGTAA,0.308
5,CGCTAGTC,-0.153
6,CGCCTGTC,-0.105
7,ACCGGAAT,0.185
8,CCACCGCC,-0.0958
9,CCGAATCC,0.133
10,AGCTCTAA,-0.108
11,AGAGGATC,0.024
12,CCGTATAA,0.195
13,TAGCGCCA,0.181
14,CCCACAAG,0.0598
15,ATAGCCAG,0.0137
16,CTCGCGCC,-0.166
17,GAAGCCGC,0.439
18,ACTACCAC,0.101
19,ACGCCCGC,0.105
20,ATTCATAA,-0.0219
21,CCCCACAC,0.108
22,AGAAAGGA,-0.143
23,CGCAGCCC,0.324
24,CAAAGGAA,0.104
25,GCGTCTAA,0.357

row,Sequence,PBM E-score
1,GCAAACTA,0.0887
2,ACCGAGTC,-0.306
3,ACTGGAGG,0.206
4,ACGAAGCG,0.0293
5,CGGGCACG,0.107
6,ACATTTGC,-0.0633
7,GATTAGGC,-0.0727
8,ATATTTAA,0.111
9,CGCTTCTA,0.259
10,CAAGTGGC,0.146
11,ATGGCGTG,-0.0168
12,CGGCTGGA,0.0497
13,AGGGCGCC,0.399
14,CGTATGAC,0.0685
15,CATGCGTC,-0.0513
16,AAAACCGT,0.0768
17,AGCCCAGA,0.0713
18,GACTTTCA,0.0748
19,CCGACCCA,-0.0324
20,ATTAGCTG,0.107
21,AACGTCCC,-0.159
22,AAAAGGAT,-0.00496
23,CCGCTTCC,0.346
24,AGGCGTCG,-0.0284
25,CACTTCTA,0.00557

row,Sequence,PBM E-score
1,CGGAAGGC,0.00052
2,AGTTCCAC,0.0854
3,CACGCCCA,-0.107
4,AACGCCTC,-0.0454
5,CACCACTG,0.167
6,GAAGCACA,0.117
7,ACTTCCTC,0.243
8,ATTACAGA,0.053
9,AACATCCC,-0.109
10,ACAGCGTC,-0.0458
11,AAGGCCTT,-0.343
12,AGATGCTA,0.25
13,AAATTCAG,0.169
14,ATAGTGGA,0.376
15,GCCGGCGC,0.0181
16,CCGGCTGC,0.314
17,CCATCCAA,-0.121
18,CATCCAAC,-0.0403
19,TGATTCCA,0.0933
20,GCGCCCGC,0.315
21,GTTTATAA,0.129
22,AGAGCAGC,0.0483
